Bioassay records: PubChem BioAssay, SRMLSC
Fluor 339 460 = intrinsic fluorescence of library compounds, ex339/em460 – biochemical, MLSMR library, data from DPM-DC assay, artefact control, profiling panel | compound autofluorescence, ex339/em460 nm, NADH buffer; stronger effect = higher value; 1 = no-compound wells, NADH background | fluorescence fold increase at 10 µM | actives 5.5% (n = 65,000);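 active means at 10 µM, mean starting fluorescence two-fold or more over control wells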;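 further: signal is the first read of a kinetic run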
NADH coupling = blocks coupling enzymes of NAD/NADH assays; coupled PK/LDH NADH assays, four targets; IC50, µM (series often up to 10 µM); actives 0.02% (n = 65,000);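 active means single-dose screening hits from any of four coupled enzyme assays that gave an IC50 when retested across doses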;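 further: the DPM-DC format reads NADH fluorescence rather than 340 nm absorbance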
Abs 340nm = compounds absorbing at 340 nm. compound absorbance at 340 nm, fold over control. fold change at 10 µM. 65,000 tested, under 10 active;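 active means at 10 µM dose, initial 340 nm absorbance at least 2 fold that of control wells; inactive means change under 2 fold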;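 further: initial absorbance extrapolated from kinetic A340 decline of NADH oxidation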
PMK inhibit = blocks S. pneumoniae phosphomevalonate kinase | purified PMK, PK/LDH-coupled NADH absorbance 340 nm | inhibition, % at 10 µM | actives 0.49% (n = 65,000) | AID 539;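 active means top-ranked compounds by inhibition in the single 10 µM screen, taking a fixed number of the strongest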
DPM-DC inhibit = blocks S. pneumoniae diphosphomevalonate decarboxylase; purified DPM-DC, PK/LDH coupled NADH fluorescence; calls only at 10 µM; actives 0.49% (n = 65,000);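 active means the 320 compounds with the highest percent inhibition in the single-dose primary screen, excluding strongly autofluorescent ones, cut at about 32% in these data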;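 further: kinetic rate of NADH fluorescence loss reporting ADP formed by the decarboxylase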
Spn MK inh = blocks S. pneumoniae mevalonate kinase | purified MK, PK/LDH-coupled NADH absorbance 340 nm | inhibition, % at 10 µM | actives 0.48% (n = 65,000);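 active means ranked among the strongest by inhibition in the single 10 µM screen, a fixed top-ranked set picked for dose follow-up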
Hits are given with their value; i = inactive; nt = no result shown; + = active, no number; [ ] = remark or other dose. Only some compounds are listed: those with a hit (about 6.3% of all), similar ones and a draw of the others.

SMILES	Fluor 339 460	NADH coupling	Abs 340nm	PMK inhibit	DPM-DC inhibit	Spn MK inh
COc1ccc(NC(=O)c2nc[nH]c2C(=O)Nc2ccccc2C)cc1	3.24	i	i	i	i	i
COc1cc(C2c3c(n[nH]c3C)C(=O)N2c2ccc(C)cc2)ccc1O (stereo not drawn)	i	i	i	i	i	10
COc1nc(-c2ccccc2)ccc1-c1noc(-c2ccco2)n1	i	i	i	i	i	i
Cc1ccc2[nH]c3c(NCCCN4CCCC4=O)ncnc3c2c1	3.8	i	i	i	nt	i
C1=C(c2ccc(-c3ccccc3)cc2)Nc2ncnn2C1c1ccco1 (stereo not drawn)	3.85	i	i	i	nt	i
Cc1ccccc1N1CCN(c2ncnc3c2cnn3Cc2ccc(Cl)cc2)CC1	i	i	i	i	i	i
COC(=O)c1oc2ccc(OC)cc2c1N	2.62	i	i	i	i	i
CC1(C)CC(=O)c2cnc(N3CCN(c4ccccc4)CC3)nc2C1	i	i	i	i	i	i
Cc1nn(-c2ccc(F)cc2)c2c1cc(C#N)c1nc3ccccc3n12	2.5	i	i	i	nt	i
COC(=O)c1cc(-c2ccccc2)sc1NC(=O)c1cc(C)on1	2.5	i	i	i	nt	i
CC(C)OCCCn1c(=S)[nH]c2cc3c(cc2c1=O)OCO3	i	i	i	i	i	i
Cc1cc(-c2ccc(F)cc2)nc2cc(C(N)=O)nn12	2.1	i	i	i	i	i
COC(=O)C1=C(C)OC(N)=C(C#N)C1c1cc(OC)c(OCC(N)=O)cc1Cl (stereo not drawn)	i	i	i	37.0	+	48.0
CCc1cc(=O)oc2cc(OC(C)C(=O)O)c(Cl)cc12 (stereo not drawn)	2.9	i	i	i	i	i
Cc1cc(-c2cc(N)n(-c3ccccc3)n2)c(C)n1C1CCCC1	i	i	i	i	i	i
COc1ccc2[nH]c(=O)c(CN(Cc3ccc(C)cc3)Cc3nnnn3CC3CCCO3)cc2c1 (stereo not drawn)	2.1	i	i	i	i	i
CC1(C)Cc2c(C#N)c(OCC(=O)c3ccc(Cl)cc3)nc(-c3ccco3)c2CO1	2.1	i	i	i	i	i
COc1cc2cc(C(c3nnnn3Cc3ccc(F)cc3)N3CCCCCC3)c(=O)[nH]c2cc1OC (stereo not drawn)	2.1	i	i	i	i	i
O=C(O)c1cc(-c2cccs2)nc2cc3c(cc12)OCCO3	2.1	i	i	i	nt	i
COc1ccc(NC(=O)c2ccco2)cc1NC(=O)c1cc2ccccc2o1	i	i	i	i	i	i
Nc1nc(N)c2sc3nc4c(cc3c2n1)CCC4	3.2	i	i	i	+	i
Cc1cc(N2CCN(C(=O)c3ccco3)CC2)n2ncc(-c3ccccc3)c2n1	i	i	i	i	i	i
COc1ccc(C)cc1NS(=O)(=O)c1cccc2nonc12	i	i	i	i	i	i
CC1=C(C(=O)Nc2ccccc2)C(c2ccc(C)o2)n2ncnc2N1 (stereo not drawn)	i	i	i	i	i	i
O=C(CNS(=O)(=O)c1cccs1)N1CCc2ccccc2C1	i	i	i	i	i	i
SMILES	Fluor 339 460	NADH coupling	Abs 340nm	PMK inhibit	DPM-DC inhibit	Spn MK inh
O=C(NCc1cccs1)C1CCCN(S(=O)(=O)c2cccs2)C1 (stereo not drawn)	i	i	i	i	i	i
COc1nc(C)ccc1-c1noc(-c2ccco2)n1	i	i	i	i	i	i
COCCN(CC(=O)Nc1ccccc1)S(=O)(=O)c1ccc(S(=O)(=O)N2CCCC2)cc1	i	i	i	i	i	i
COc1ccc(-c2ccc(-c3noc(-c4ccccc4F)n3)c(OC)n2)cc1	3.7	i	i	i	nt	i
CCOC(=O)c1[nH]c(C(=O)O)c(CCN(CC)CC)c1C	i	i	i	i	i	i
CCCn1c(-c2ccccc2)nc2c(=O)n(C)c(=O)[nH]c21	2.19	i	i	i	nt	i
CCOC(=O)c1c(-c2ccccc2)csc1NC(=O)c1nn(CC)cc1Br	3.53	i	i	i	nt	i
CCCCn1nnc(NC(=O)c2ccc(-c3ccccc3)cc2)n1	i	i	i	i	i	i
Cc1ccsc1C1NC(=O)c2ccccc2N1 (stereo not drawn)	i	i	i	i	nt	i
N#Cc1nc(COc2cccc(Cl)c2)oc1N1CCCC1	i	i	i	i	i	i
Cc1c(C#N)sc2nc(-c3ccccc3)nc(N3CCCC3)c12	2.45	i	i	i	nt	i
Cc1ccc(S(=O)(=O)c2cc3c(=O)n4ccccc4nc3n(CC3CCCO3)c2=N)cc1C (stereo not drawn)	2.21	i	i	i	+[fluoresces]	i
Cn1c(-c2ccc(Br)o2)nc2ccccc21	i	i	i	i	i	i
COc1cccc(CN2CCN(C(=O)c3cccc4ccccc34)CC2)c1OC	i	i	i	i	i	i
COc1cc(C2C(C#N)=C(C)NC3=C2C(=O)CC(C)(C)C3)cc(OC)c1O (stereo not drawn)	i	i	i	i	+	i
CN1CCCc2cc3c(C(F)(F)F)cc(=O)oc3nc21	2.2	i	i	i	nt	i
Cc1cccc2cc3c(NC(=O)c4ccccn4)nn(C)c3nc12	2.1	i	i	i	i	i
Cc1cccn2c(=O)c3cc(C#N)c(=O)n(-c4c(C)n(C)n(-c5ccccc5)c4=O)c3nc12	i	i	i	i	i	i
CCOC(=O)CC1C(=O)NCCN1C(=O)Nc1ccccc1 (stereo not drawn)	i	i	i	i	i	49.0
Cc1nc2nc(C)c(CCC(=O)NCc3ccc4c(c3)OCO4)c(C)n2n1	i	i	i	i	i	i
N#CC1(c2nc3ccccc3[nH]2)CC1c1ccc2c(c1)OCO2 (stereo not drawn)	i	i	i	i	i	i
CCC(CC)NC(=O)c1n[nH]c(=O)c2ccccc12	i	i	i	i	i	i
Cc1ccc(C)c(/C(O)=C2\C(=O)C(=O)N(CCCN(C)C)C2c2cccnc2)c1 (stereo not drawn)	i	i	i	i	i	i
Cc1cc(C)n(-c2nnc(C)c(=O)[nH]2)n1	i	i	i	i	i	i
Cc1nc2ccccc2c2oc(C(=O)Nc3ccc4c(c3)OCCO4)cc12	2.1	i	i	i	nt	i
SMILES	Fluor 339 460	NADH coupling	Abs 340nm	PMK inhibit	DPM-DC inhibit	Spn MK inh
COC(=O)CSc1nc(N2CCOCC2)c2c(c1C#N)CC(C)(C)N(C)C2	2.1	i	i	i	i	i
Cc1nc2c(-c3ccccc3)c(C)nn2c(C)c1CCC(=O)N1CCOCC1	i	i	i	i	i	i
CCOc1ccc(Nc2nc(Cc3nnc(SCC(=O)NCC4CCCO4)n3C)cs2)cc1 (stereo not drawn)	i	i	i	i	i	i
CCOC(=O)c1cc2c(=O)n3ccccc3nc2n(Cc2ccc(Cl)cc2)c1=N	2.3	i	i	i	i	i
CCCCCCNC(=O)C(C#N)c1nc2ccccc2nc1N1CCOCC1 (stereo not drawn)	i	i	i	i	i	i
O=C(Nc1ccc(-c2nc3ccccc3o2)cc1)C1CCCO1 (stereo not drawn)	2.08	i	i	i	i	i
